The results in this text go back to PubChem BioAssay (NCATS).

Assay [1] is described as follows: Dual reporter qHTS for agonist of Pregnane X Receptor (hPXR) against the NCATS DSHEA and TCM libraries: Fluorescence readout (AID 1920058). Note: 0% is about no effect. The method in brief: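 hPXR-Luc HepG2 cells, 2000/well in charcoal-stripped serum, attached 5 h, dosed for ~24 h at 37 °C. Fluorescence read is CellTiter-Fluor viability (Ex/Em 405/540 nm); rifampicin positive, tetraoctyl ammonium bromide (92 µM) cytotoxicity controls.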

The target in assay [2] is Nuclear receptor subfamily 1 group I member 2 (Homo sapiens) (UniProt O75469). Kind of assay: Dual reporter qHTS for agonist of Pregnane X Receptor (hPXR) against the NCATS DSHEA and TCM libraries: Luminescence readout (AID 1920059). Note: 0% is about no effect. The method in brief:
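hPXR-Luc HepG2 cells, 2000/well in 5% charcoal-stripped FBS medium, attached 5 h, then exposed 24 h at 37C to compounds. Viability by CellTiter-Fluor, then luciferase luminescence with ONE-Glo.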

The nature of assay [3]: Confirmatory qHTS for activators (rescue) of SARS-CoV-2 Cytopathic Effect (CPE) (AID 1508606; calls by dose curve; note: potency is the fitted concentration of half-maximal effect; nearly all actives have a fitted effect of over 70% in size).
Assay [4] is described as follows: Cell Proliferation Assay against the TMD8 Cell Line (AID 651645).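 Note: cells exposed to compound for 48 h before reading.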 The note with it: TMD8 DLBCL cell line proliferation/viability; at 46.1 µM (top of the series). The method in brief: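 Seed log-phase TMD8 cells in RPMI containing 5% FBS, add compounds at once, incubate 48 hours at 37C. Equilibrate to room temperature, add CellTiter-Glo, read luminescence after 15 minutes and express relative to DMSO and bortezomib controls.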

Assay [5] can be described thus: Cell Proliferation Assay against the HBL1 Cell Line (AID 651646).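 Note: cells exposed to compound for 48 h before reading.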 The note with it: HBL1 DLBCL cells; at 46.1 µM (top of the series). The method, boiled down: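 HBL1 ABC DLBCL cells, 500/well in RPMI with 5% FBS, treated for 48 h at 37C. Viability read by CellTiter-Glo luminescence, normalized to DMSO as 100% and 9.2 uM bortezomib as 0%.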
Assay [6] in a line: Cell Proliferation Assay against the TMD8 Cell Line (Caspase readout at 8 hrs) (AID 651713). Note: potency is the fitted concentration of half-maximal effect. The note with it: TMD8 lymphoma cells, caspase activation luminescence. The method, boiled down: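 TMD8 cells in RPMI plus 5% FBS were treated with compound for 8 h at 37C. Caspase 3/7 activation was read by Caspase-Glo luminescence. Percent activity was scaled from DMSO (0%) to 9.2 uM bortezomib final (100%).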

In assay [7] the target is Tyrosine-protein kinase Yes (Homo sapiens) (UniProt P07947). Put plainly: qHTS for small molecule inhibitors of Yes1 kinase: Primary Screen (AID 686947).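 Note: plate controls were DMSO with enzyme for no effect and no-enzyme DMSO wells for full effect; nearly all actives have a fitted effect of over 60% in size.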 The method, boiled down:
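Yes1 (4 nM) preincubated 20 min with compound, then 60 min room-temperature reaction with 0.1 mM ATP and 0.3 mg/mL poly(E4Y) in pH 7.5 Tris, 10 mM MgCl2. ADP measured by ADP-Glo luminescence, normalised to enzyme/no-enzyme controls.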

Assay [8] is described as follows: qHTS for small molecule inhibitors of Yes1 kinase: Counter Assay (AID 686950).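 Note: no kinase present so only ADP-Glo detection of a fixed ADP amount is tested; luminescence from ADP-Glo reporting ADP in a fixed ATP and ADP mixture; 0% = DMSO wells with ATP plus ADP and -100% = ATP-only wells without ADP.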 The method in brief: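 Enzyme-free detection counter-screen: compounds preincubated 20 min in buffer, then 0.08 mM ATP plus 0.02 mM ADP added for 60 min at room temperature; ADP-Glo luminescence. Buffer 50 mM Tris pH 7.5, 10 mM MgCl2, 150 mM NaCl; normalized to ATP+ADP and ATP-only controls.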

A short description of assay [9]: qHTS Assay for Identifying Gametocytocidal Compounds (AID 743244). Note: potency is the fitted concentration of half-maximal effect. The note with it: P. falciparum 3D7 stage III-V gametocytes, alamarBlue, 72 h. The method in brief:
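Stage III-V P. falciparum 3D7 gametocytes, 20,000 per well, were exposed to compounds for 72 h at 37C, 5% CO2. AlamarBlue was then added for 24 h and viability was read as fluorescence at Ex 525/Em 598 nm.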

The target of assay [10] is Calcium and integrin-binding protein 1 (Homo sapiens) (UniProt Q99828). Put plainly: Confirmatory qHTS for Identification of Calcium Integrin Binding Protein 1 (CIB1) Competitor (AID 1508617). Note: potency is the fitted concentration of half-maximal effect; nearly all actives have a fitted effect of over 65% in size. To be noted: CIB1 binding competition assay, biochemical qHTS. The method in brief: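 Binding competition between test compounds and fluorescent alphaIIb peptide for 1 uM CIB1-GST is monitored by FP at 480/540 nm. Final compound range is up to 114 uM; unlabeled peptide serves as reference competitor.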
Calcium and integrin-binding protein 1 (Homo sapiens), sequence (Q99828 whole entry, looked up): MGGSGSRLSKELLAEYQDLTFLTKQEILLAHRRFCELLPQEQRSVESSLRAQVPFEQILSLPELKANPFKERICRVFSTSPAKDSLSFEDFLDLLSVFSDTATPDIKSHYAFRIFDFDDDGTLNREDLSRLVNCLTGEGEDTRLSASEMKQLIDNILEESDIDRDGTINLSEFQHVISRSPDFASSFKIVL

The nature of assay [11]: Primary qHTS for inhibitors of SARS-S pseudo-typed particle cell entry (AID 1479145; calls by dose curve; note: potency is the fitted concentration of half-maximal effect; nearly all actives have a fitted effect of over 45% in size). The note with it: outcome: dose series up to 57.1 µM unless noted.
Assay [12] deals with Lysosomal acid glucosylceramidase (Homo sapiens) (UniProt P04062). Put plainly: Glucocerebrosidase-p2 (AID 348; in the data active = potency below about 10 µM; note: potency is the fitted concentration of half-maximal effect). The note with it: purified GBA, blue fluorogenic substrate, 40 min. The method in brief:
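Compounds titrated from 0.6 nM upwards against 0.2 nM enzyme in pH 5.9 citric acid/KH2PO4, taurocholate, tween-20; blue fluorogenic substrate 80 uM, 40 min room temperature, stopped and read Ex 365/Em 440 for AC50.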

Assay [13] has as its target Cytochrome P450 3A4 (Homo sapiens) (UniProt P08684). Put plainly: qHTS Assay for Inhibitors and Substrates of Cytochrome P450 3A4 (AID 884). Note: potency is the fitted concentration of half-maximal effect; nearly all actives have a fitted effect of over 50% in size. The method in brief:
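20 nM human CYP3A4 with 25 uM Luciferin-PPXE (at KM) in 200 mM KPO4, preincubated 10 min with compound; NADPH regeneration started a 60 min RT reaction. Luciferin detected by luminescence, normalized to 57 uM ketoconazole as full inhibition.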

Assay [14] can be described thus: Primary qHTS for inhibitors of MERS-S pseudo-typed particle cell entry (AID 1479149; calls by dose curve; note: nearly all actives have a fitted effect of over 60% in size). To be noted: outcome: dose series up to 57.1 µM unless noted.
Assay [15] can be described thus: qHTS for differential inhibitors of proliferation of Plasmodium falciparum line 7G8 (AID 1815).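 Note: parasite growth measured after three days of incubation; plate controls were vehicle wells for no effect and reference inhibitor wells for full effect.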
Assay [16] in a line: qHTS Assay for Modulators of Human Peripheral Myelin Protein 22 (PMP22) Expression/Activity (AID 1967; active = well fitted curve in the direction sought with a large enough effect in the signal ratio; the % refers to the signal ratio;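 note: 0% = untreated cells and 100% end not stated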). The method in brief:
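Quantitative HTS in a mouse Schwann cell line expressing dual click beetle luciferases: Pmp22 promoter (green) and control EF-alpha promoter (red). After 24h treatment, corrected green/red signal ratio gave %Activity relative to untreated cells.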

Assay [17] addresses RecQ-like DNA helicase BLM (Homo sapiens) (UniProt P54132). Put plainly: qHTS Validation Assay for Inhibitors of Bloom's syndrome helicase (BLM) (AID 2364).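 Note: plate controls were DMSO vehicle for no effect and enzyme-free control for full effect.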 The method in brief:
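50 nM BLM preincubated 15 min at room temperature with compound in pH 8.0 Tris buffer containing 2.5 ug/ml poly(dI-dC); started with 200 nM TAMRA/BHQ-2 forked duplex and 2 mM ATP (final). Unwinding read as TAMRA fluorescence increase, two reads 2 h apart.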

A short description of assay [18]: Validation screen for small molecules that induce DNA re-replication in SW480 colon adenocarcinoma cells (AID 504364). Note: 0% is about no effect. The method in brief:
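SW480 cells (250/well) exposed 48 h at 37 C, 5% CO2, then Hoechst-stained 40 min. Nuclear DNA content imaged by fluorescence scanning (405 nm excitation, 500-530 nm emission); re-replication scored as increased nuclei with elevated intensity.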

The nature of assay [19]: AP1 Signaling Pathway (AID 357; active = well fitted curve in either direction with a large enough effect, not every such curve was filed as active; note: % is set by controls: 0 for no effect and ±100 for the full control effect). The method in brief: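 AP-1-bla ME-180 cells with beta-lactamase reporter under AP-1 response element, stimulated with EC50 EGF; compounds titrated, 5 hours at 37 degrees Celsius. CCF4 read at 460/530 nm ratio; positive and negative modulators judged by AC50.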
The target in assay [20] is Ferritin light chain (Equus caballus) (UniProt P02791). Kind of assay: qHTS Validation Assay for Identification of Novel General Anesthetics (AID 2323). Note: % is set by controls: 0 for no effect and ±100 for the full control effect. The method, boiled down:
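Apoferritin from horse spleen (10 uM) was mixed with 1-aminoanthracene at 50% saturation in PBS, then compounds were added. After 10 min at room temperature, fluorescence was read (ex 380 nm, em 535 nm) and normalized to free-probe and complex controls.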

SMILES strings stand for the structures. Inconclusive results are not listed. Calls of active or inactive are those of the source. Unless noted, calls come from the whole dose curve; as a rule, active = well fitted curve in the direction sought with a large enough effect; inconclusive = small, poorly fitted or top-dose-only effect, or another doubt; inactive = no such curve, though single readings can be large; an effect the other way counts as inactive or inconclusive.

Tyrosine-protein kinase Yes (Homo sapiens), sequence (P07947 whole entry, looked up): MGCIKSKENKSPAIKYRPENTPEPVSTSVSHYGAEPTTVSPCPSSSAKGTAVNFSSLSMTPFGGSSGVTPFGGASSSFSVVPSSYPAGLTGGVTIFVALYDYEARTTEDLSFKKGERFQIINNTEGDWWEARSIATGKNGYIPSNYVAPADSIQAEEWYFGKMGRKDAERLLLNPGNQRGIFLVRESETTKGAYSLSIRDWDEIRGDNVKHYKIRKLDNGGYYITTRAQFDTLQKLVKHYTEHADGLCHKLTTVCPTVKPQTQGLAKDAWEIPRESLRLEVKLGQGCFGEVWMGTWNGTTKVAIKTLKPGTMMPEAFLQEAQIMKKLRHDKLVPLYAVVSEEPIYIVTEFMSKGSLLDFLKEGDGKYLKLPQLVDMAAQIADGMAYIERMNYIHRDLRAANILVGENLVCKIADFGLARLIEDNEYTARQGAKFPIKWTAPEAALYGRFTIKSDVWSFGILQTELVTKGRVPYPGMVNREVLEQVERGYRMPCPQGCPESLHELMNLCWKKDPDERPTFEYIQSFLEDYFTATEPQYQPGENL
Ferritin light chain (Equus caballus), sequence (P02791 2-175 limits assumed): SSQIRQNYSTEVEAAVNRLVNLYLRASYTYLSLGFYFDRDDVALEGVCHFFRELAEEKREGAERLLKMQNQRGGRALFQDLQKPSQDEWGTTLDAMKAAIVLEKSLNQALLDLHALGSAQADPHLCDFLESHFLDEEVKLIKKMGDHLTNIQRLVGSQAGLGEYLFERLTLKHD
Cytochrome P450 3A4 (Homo sapiens), sequence (P08684 whole entry, looked up): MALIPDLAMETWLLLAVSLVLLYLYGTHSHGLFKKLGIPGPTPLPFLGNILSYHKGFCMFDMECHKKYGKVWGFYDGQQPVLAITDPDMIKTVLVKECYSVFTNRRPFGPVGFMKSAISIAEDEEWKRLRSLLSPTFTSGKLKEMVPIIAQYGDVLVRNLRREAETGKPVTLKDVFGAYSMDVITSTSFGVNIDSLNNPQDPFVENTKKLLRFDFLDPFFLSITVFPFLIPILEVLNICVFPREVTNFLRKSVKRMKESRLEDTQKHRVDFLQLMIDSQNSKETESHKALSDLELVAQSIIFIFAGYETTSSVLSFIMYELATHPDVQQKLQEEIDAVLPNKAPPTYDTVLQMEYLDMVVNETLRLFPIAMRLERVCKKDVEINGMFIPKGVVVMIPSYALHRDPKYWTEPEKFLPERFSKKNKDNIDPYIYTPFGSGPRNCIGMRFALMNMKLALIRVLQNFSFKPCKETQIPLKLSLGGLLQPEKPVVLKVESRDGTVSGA
Nuclear receptor subfamily 1 group I member 2 (Homo sapiens), sequence (O75469 whole entry, looked up): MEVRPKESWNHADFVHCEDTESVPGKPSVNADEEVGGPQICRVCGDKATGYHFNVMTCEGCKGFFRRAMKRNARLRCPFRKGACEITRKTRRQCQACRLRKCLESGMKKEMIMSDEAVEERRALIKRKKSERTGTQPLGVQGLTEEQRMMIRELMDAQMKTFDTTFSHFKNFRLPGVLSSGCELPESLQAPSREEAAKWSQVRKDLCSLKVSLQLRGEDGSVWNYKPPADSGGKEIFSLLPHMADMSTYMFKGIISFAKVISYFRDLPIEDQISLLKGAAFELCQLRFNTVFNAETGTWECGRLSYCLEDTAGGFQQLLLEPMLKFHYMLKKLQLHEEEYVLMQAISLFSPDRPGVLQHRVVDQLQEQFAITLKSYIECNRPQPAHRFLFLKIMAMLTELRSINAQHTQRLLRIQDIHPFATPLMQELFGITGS
RecQ-like DNA helicase BLM (Homo sapiens), sequence (P54132 whole entry, looked up): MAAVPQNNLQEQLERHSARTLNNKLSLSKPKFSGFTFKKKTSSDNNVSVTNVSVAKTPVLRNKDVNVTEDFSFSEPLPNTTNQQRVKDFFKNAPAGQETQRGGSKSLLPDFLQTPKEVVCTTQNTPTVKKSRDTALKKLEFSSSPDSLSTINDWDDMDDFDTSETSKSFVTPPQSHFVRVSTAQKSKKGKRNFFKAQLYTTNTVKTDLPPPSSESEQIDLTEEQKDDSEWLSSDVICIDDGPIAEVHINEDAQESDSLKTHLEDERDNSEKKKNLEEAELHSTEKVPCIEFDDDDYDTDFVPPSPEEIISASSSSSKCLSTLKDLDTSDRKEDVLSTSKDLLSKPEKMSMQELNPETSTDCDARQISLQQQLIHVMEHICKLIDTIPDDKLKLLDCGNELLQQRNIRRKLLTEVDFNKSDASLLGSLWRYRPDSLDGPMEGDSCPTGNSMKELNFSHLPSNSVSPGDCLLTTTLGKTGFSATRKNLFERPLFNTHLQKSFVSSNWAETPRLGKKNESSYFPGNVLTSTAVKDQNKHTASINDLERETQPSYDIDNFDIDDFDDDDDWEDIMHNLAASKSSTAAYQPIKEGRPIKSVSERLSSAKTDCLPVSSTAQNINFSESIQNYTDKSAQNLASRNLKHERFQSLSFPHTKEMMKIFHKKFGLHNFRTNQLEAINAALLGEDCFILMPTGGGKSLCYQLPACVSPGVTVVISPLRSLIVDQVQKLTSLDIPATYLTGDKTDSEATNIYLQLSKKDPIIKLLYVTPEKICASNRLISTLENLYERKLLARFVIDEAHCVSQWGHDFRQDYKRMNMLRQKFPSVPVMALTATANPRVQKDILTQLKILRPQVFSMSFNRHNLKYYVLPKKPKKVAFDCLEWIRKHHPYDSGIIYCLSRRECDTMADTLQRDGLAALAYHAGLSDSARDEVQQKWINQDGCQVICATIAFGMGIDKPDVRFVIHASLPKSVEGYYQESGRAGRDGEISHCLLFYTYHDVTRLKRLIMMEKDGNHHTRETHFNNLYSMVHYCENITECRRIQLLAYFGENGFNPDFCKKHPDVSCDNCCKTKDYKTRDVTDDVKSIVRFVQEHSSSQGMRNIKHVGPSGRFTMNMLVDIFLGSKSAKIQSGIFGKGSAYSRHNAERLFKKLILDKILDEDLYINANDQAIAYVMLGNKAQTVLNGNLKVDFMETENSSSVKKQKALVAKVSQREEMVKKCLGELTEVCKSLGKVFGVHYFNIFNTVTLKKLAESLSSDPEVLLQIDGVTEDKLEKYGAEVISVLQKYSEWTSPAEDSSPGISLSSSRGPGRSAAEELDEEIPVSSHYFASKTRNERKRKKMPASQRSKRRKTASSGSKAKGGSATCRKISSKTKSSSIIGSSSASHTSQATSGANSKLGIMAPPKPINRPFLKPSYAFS
Lysosomal acid glucosylceramidase (Homo sapiens), sequence (P04062 whole entry, looked up): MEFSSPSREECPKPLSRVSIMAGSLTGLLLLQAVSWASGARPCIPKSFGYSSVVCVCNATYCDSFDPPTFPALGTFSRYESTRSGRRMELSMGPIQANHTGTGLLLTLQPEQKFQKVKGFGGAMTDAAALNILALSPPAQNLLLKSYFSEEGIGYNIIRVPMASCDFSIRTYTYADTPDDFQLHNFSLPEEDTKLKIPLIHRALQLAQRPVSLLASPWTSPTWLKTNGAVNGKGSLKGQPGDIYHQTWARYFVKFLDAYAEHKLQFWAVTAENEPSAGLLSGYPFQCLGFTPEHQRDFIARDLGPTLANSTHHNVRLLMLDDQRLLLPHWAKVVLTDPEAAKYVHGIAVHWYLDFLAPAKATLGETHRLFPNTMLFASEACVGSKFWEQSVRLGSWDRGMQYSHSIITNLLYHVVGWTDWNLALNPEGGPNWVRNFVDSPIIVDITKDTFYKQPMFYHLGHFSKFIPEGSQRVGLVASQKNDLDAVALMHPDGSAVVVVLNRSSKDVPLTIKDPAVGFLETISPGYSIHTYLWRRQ

Consider `N#CC(O[C@@H]1O[C@H](CO[C@@H]2O[C@H](CO)[C@@H](O)[C@H](O)[C@H]2O)[C@@H](O)[C@H](O)[C@H]1O)c1ccccc1` (stereo not given in full), for which the compound was classed as inactive in assay [1]. Further, in assay [2], the Potency result is “inactive”.

For the compound `CCCCCCC(C)(C)c1cc(O)c2c(c1)OC(C)(C)C1CC=C(CO)C[C@H]21` (stereo not given in full), in assay [3], the Potency is 10 µM (active).

On to `COC(=O)[C@]12CCC(C)(C)C[C@H]1[C@H]1C(=O)C=C3[C@@]4(C)C=C(C#N)C(=O)C(C)(C)[C@@H]4CC[C@@]3(C)[C@]1(C)CC2`, for which the viability (% of control) in [4] came out at 0.135%. In addition, the viability, percent of control in assay [5] turned out to be 1.52%. Further, the results for the Potency in assay [6], in [9] and in assay [10] were 0.662 µM (active), 5.01 µM (active) and 10 µM (active), respectively. Further, the result in assay [7] and in assay [8] was inactive.

Turning to `Cc1c(N)nc([C@H](CC(N)=O)NC[C@@H](N)C(N)=O)nc1C(=O)N[C@H](C(=O)N[C@@H](C)[C@H](O)[C@@H](C)C(=O)N[C@@H](C(=O)NCCc1nc(-c2nc(C(=O)NCCC[S+](C)C)cs2)cs1)[C@@H](C)O)C(O[C@H]1O[C@H](CO)[C@H](O)[C@@H](O)[C@H]1O[C@H]1O[C@H](CO)[C@@H](O)[C@H](OC(N)=O)[C@@H]1O)c1cnc[nH]1` (stereo not given in full), the Potency in assay [11] is 14.1 µM (active).

Take `CC(C)(O)/C=C\C(=O)[C@](C)(O)[C@H]1[C@H](O)C[C@]2(C)[C@@H]3CC=C4[C@@H](C=C(O)C(=O)C4(C)C)[C@]3(C)C(=O)C[C@@]12C`: the Potency in assay [12] is > 11.4 µM (inactive); in [13], 0.398 µM (active).

For `C=C(C)[C@@H]1CCC(C)=C[C@H]1c1c(O)cc(CCCCC)cc1O`, in assay [14], the Potency result is “inactive”.

In the case of `C[C@]12CC[C@H]3[C@@H](CCC4C[C@H](O)CC[C@@]43C)[C@@H]1CC[C@@H]2O` (stereo not given in full), in assay [15], the Potency entry is “inactive”. The compound was classed as inactive in [16], in [17] and in [18].

For `NCC#Cc1ccccc1`, the outcome in assay [19] was inactive. Besides, the Potency entry in assay [20] was “inactive”.
